# Tb PYK inh – qHTS of Trypanosoma Brucei Inhibitors. 0.12% of 410,000 active. TbPYK enzyme, Kinase-Glo Plus ATP luminescence, 45 min. Potency, µM (doses to about 76.8 µM), for the others: at the top dose activity, negative = inhibition, hits mostly inhibitors; further: nearly all actives have a fitted effect of over 50% in size
#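 ADP (130 uM final) triggers the TbPYK reaction after compound addition; incubation is 45 min at room temperature. Kinase-Glo Plus is then added and luminescence imaged. Normalized data are fitted to concentration-effect curves.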
# Giardia FBPA inh-1 – qHTS Assay for Inhibitors of Fructose-1,6-bisphosphate Aldolase from Giardia Lamblia; A8B2U2; purified Giardia FBPA; Potency, µM (highest dose often 59.6 µM), inactives show top-dose activity, negative = inhibition, usual class: inhibitors; 0.71% of 290,000 active; further: nearly all actives have a fitted effect of over 55% in size
# Target sequence (A8B2U2 whole entry, looked up): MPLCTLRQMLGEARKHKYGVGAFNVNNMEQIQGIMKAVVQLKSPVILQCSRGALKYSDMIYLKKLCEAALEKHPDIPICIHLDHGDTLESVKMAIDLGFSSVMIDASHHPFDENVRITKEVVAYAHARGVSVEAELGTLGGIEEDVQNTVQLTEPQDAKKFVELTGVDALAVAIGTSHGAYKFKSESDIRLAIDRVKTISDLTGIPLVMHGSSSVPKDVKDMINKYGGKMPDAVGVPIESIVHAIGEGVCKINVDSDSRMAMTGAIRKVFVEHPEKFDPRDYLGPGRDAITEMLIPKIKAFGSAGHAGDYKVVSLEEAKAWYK
#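 40 nM FBPA preincubated 10 min at RT with compound (up to 57.5 uM final), then substrate plus GAPDH/TPI/NAD/arsenate coupling and diaphorase/resazurin added. Fluorescence read after 20 min at RT, 525/598 nm.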
# RE007 growth inh – qHTS Assay for Inhibitors of the HIV-1 protein Vpr; 0.21% of 360,000 active; S. pombe RE007 Vpr strain, BacTiter-Glo ATP luminescence, 24 h; Potency, µM (doses to about 92.2 µM), inactives show at the top dose activity change, negative = less growth, most hits filed as inhibitors; active means well fitted falling curve with a large enough effect; inconclusive means small, poorly fitted or top-dose-only effect; inactive means no such curve, though single readings can be large or run the other way; further: nearly all actives have a fitted effect of over 50% in size
#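 Fission yeast strain RE007, carrying one chromosomally integrated HIV-1 vpr copy, was seeded at OD 0.01 in PMG+AL medium with 23 nL pinned compound. After 24 h at 30 °C and 99% humidity, viability was read by BacTiter-Glo luminescence.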
# LmPK inh – qHTS Assay for Inhibitors of Leishmania Mexicana Pyruvate Kinase (LmPK); Q27686; purified LmPK, Kinase-Glo ATP luminescence, 1 h; Potency, µM (doses to about 57.5 µM), for the others: at the top dose activity change, negative = inhibition, hits mostly inhibitors; 0.37% of 290,000 active
# Target sequence (Q27686 whole entry, looked up): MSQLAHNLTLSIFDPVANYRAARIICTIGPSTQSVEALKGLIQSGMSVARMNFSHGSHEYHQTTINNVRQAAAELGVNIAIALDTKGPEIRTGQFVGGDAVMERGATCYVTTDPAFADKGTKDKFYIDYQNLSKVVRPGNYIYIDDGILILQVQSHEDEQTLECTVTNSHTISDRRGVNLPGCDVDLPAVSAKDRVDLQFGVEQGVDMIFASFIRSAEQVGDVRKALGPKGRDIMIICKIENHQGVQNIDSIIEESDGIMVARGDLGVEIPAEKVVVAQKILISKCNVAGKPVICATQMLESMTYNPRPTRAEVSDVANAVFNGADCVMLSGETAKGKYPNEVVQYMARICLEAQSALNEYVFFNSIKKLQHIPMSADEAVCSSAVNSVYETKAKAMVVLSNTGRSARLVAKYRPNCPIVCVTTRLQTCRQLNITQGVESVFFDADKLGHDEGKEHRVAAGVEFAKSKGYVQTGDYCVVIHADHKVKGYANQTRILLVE
#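 0.1 nM LmPK, 0.5 mM PEP, 0.1 mM ADP; 50 mM imidazole pH 7.2, 7 mM MgCl2, 50 mM KCl; 1 h RT. Kinase-Glo luminescence readout, normalized to no-enzyme (full inhibition) and uninhibited wells.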
# Giardia growth – qHTS Assay for Inhibitors of Fructose-1,6-bisphosphate Aldolase from Giardia Lamblia: Giardia lamblia growth inhibition; Giardia lamblia trophozoite growth inhibition; Potency, µM (top dose mostly 57.5 µM), for inactives: at the highest dose activity change, negative = inhibition, hits mostly inhibitors; shares compounds with Giardia FBPA inh-1; AID 2785, 2010; 5% of 1,500 active;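 further: trophozoites exposed to compound for 48 h at 37 °C; nearly all actives have a fitted effect of over 70% in size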
# Mammalian tox – qHTS Assay for Inhibitors of Fructose-1,6-bisphosphate Aldolase from Giardia Lamblia: Mammalian cellular toxicity; 4% of 1,500 active; mammalian cell viability counter-screen, qHTS; shares compounds with Giardia FBPA inh-1; Potency, µM (top dose mostly 57.5 µM), for the others: top-dose viability change, negative = toxicity, most hits filed as inhibitors; AID 2786, 2010;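 further: Chinese hamster ovary cells used as mammalian cytotoxicity surrogate; viability measured as cellular ATP by luminescence; compound exposure lasted 48 h before reading; nearly all actives have a fitted effect of over 60% in size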
# Giardia FBPA inh-2 – qHTS Assay for Inhibitors of Fructose-1,6-bisphosphate Aldolase from Giardia Lamblia: Primary screen confirmation. shares compounds with Giardia FBPA inh-1. purified Giardia aldolase enzyme activity, qHTS. Potency, µM (doses to about 57.5 µM), for the others: top-dose activity change, negative = inhibition, actives largely listed as inhibitors. 5% of 1,500 active. AID 2787, 2010; further: nearly all actives have a fitted effect of over 45% in size
# Rabbit aldolase – qHTS Assay for Inhibitors of Fructose-1,6-bisphosphate Aldolase from Giardia Lamblia: Rabbit FBPA Selectivity; shares compounds with Giardia FBPA inh-1; Rabbit muscle FBPA enzyme inhibition, selectivity counter-screen; Potency, µM (series often up to 57.5 µM), for the others: at the highest dose activity, negative = inhibition, usual class: inhibitors; 4% of 1,500 active; AID 2794, 2010; further: nearly all actives have a fitted effect of over 60% in size
# GAPDH coupling – qHTS Assay for Inhibitors of Fructose-1,6-bisphosphate Aldolase from Giardia Lamblia: Coupling assay counterscreen confirmation | 6% of 1,500 active | shares compounds with Giardia FBPA inh-1 | GAPDH coupling enzyme counterscreen, biochemical, qHTS | Potency, µM (series often up to 57.5 µM), inactives show at the top dose activity change, negative = inhibition, most hits filed as inhibitors | AID 2795, 2010; further: nearly all actives have a fitted effect of over 55% in size
# * marks the source's active call; other numbers are inactive results; ? = inconclusive; / = not tested or not shown; [ ] = remark or other dose. Shown are actives, neighbours in structure and some others; about 0.95% of the full set was active somewhere. Unless noted, the call rests on the fitted dose curve; in most records, active means well fitted curve in the direction sought with a large enough effect; inconclusive means small, poorly fitted or top-dose-only effect, or another doubt; inactive means no such curve, though single readings can be large; an effect the other way counts as inactive or inconclusive. On the % scale 0 is the no-effect control and ±100 the full control effect; potency means the concentration at half of the fitted maximal effect.
SMILES,Tb PYK inh,Giardia FBPA inh-1,RE007 growth inh,LmPK inh,Giardia growth,Mammalian tox,Giardia FBPA inh-2,Rabbit aldolase,GAPDH coupling
Cc1cc2c(n1-c1ccc(C(=O)NCC(C)c3ccccc3)cc1)CCCC2 (stereo unspecified),-0.5%,/,/,/,/,/,/,/,/
Cc1ccc(C(=S)N2CCN(Cc3ccccc3)CC2)s1,?,17.7µM*,6.6%,-1.9%,24.4%,-23.4%,?,?,?
Cc1ccc(C)c(NC(=S)Nc2ncccc2C)c1,-6.8%,?,6.0%,-0.9%,/,/,/,/,/
Cc1cc(=O)c2c(O)c(O)ccc2o1,-9.4%,9.98µM*,-12.8%,-2.1%,62.8%,10.7%,?,?,?
CCN(CC(=O)NCc1ccc(F)cc1)C(=O)CN1CCN(c2ccc(OC)cc2)CC1,-2.7%,7.94µM*,2.6%,-10.8%,-17.4%,4.7%,-7.5%,-9.8%,0.5%
Cc1ccc(C2=NC(=O)/C(=C/c3cc(O)c(O)c(Br)c3)S2)cc1,?,15.8µM*,-5.1%,-18.6%,6.7%[10.4 µM],-18.0%,-15.1%,-9.3%,10.4%
Cn1nnc(NC(=S)NC(=O)c2cccs2)n1,-13.2%,1.99µM*,-3.5%,-1.8%,-7.8%,4.2%,-1.3%,6.7%,7.4%
Cc1[nH]n(-c2ccccc2)c(=O)c1C(c1cccc([N+](=O)[O-])c1)c1c(C)[nH]n(-c2ccccc2)c1=O,-11.4%,-23.7%,-11.4%,-1.9%,/,/,/,/,/
CN(C)S(=O)(=O)c1ccc(NC(=S)NC(=O)c2cccs2)cc1,-2.5%,17.7µM*,-22.6%,6.6%,-8.7%[10.4 µM],-17.3%,7.0%,5.3%,11.2%
COc1cc(Br)c(CN2CCCN(C)CC2)cc1OC,2.4%,12.6µM*,5.4%,-1.0%,15.4%,10.4%,0.2%,6.8%,11.3%
COc1ccc(CCn2c(-c3ccc(Cl)cc3)n[nH]c2=S)cc1OC,?,2.4%,43.0%,1.4%,/,/,/,/,/
Cc1[nH]n(-c2ccccc2)c(=O)c1C=Nc1cnc2ccccc2c1,-3.9%,-11.8%,-24.6%,-3.8%,/,/,/,/,/
CC(=O)C[C@H]1[C@H](O[C@H]2[C@H](OC(C)C(=O)N[C@@H](C)C(=O)N[C@H](CCC(=O)N[C@@H](CCCCN)C(=O)N[C@H](C)C(=O)O)C(N)=O)[C@@H](NC(=O)O)C(O)O[C@@H]2CO)O[C@H](CO)[C@@H](O)[C@@H]1O (stereo partly specified),-4.5%,/,/,/,/,/,/,/,/
CCc1ccc(OCCn2ccnc2)cc1,23.8%,25.1µM*,2.0%,-10.9%,?,-5.0%,6.0%,5.9%,7.4%
CCNC(=S)N1CCN(Cc2ccccc2)CC1,2.3%,?,-11.4%,-4.8%,/,/,/,/,/
CCCCC1(C)NC(=S)N2N1C(=S)NC2(C)CCCC (stereo unspecified),?,15.8µM*,4.5%,2.7%,?,21.0%,9.7%,1.9%,13.3%
c1cc2c(cc1NC1CCCCCC1)OCO2,-37.6%,25.1µM*,-15.1%,-10.1%,98.2%,-6.1%,7.08µM*,?,-29.9%
CCN(CC)CCCNC(=O)C1CCN(S(=O)(=O)CC)CC1,-5.1%,/,/,/,/,/,/,/,/
CC(C)(C)NC(=S)/N=C(\N)N[N+](=O)[O-],3.7%,15.8µM*,1.5%,3.8%,29.7%,13.8%,14.4%,13.6%,14.1%
CC(=O)C1=C(C)NC(SCC(=O)c2ccc(Cl)cc2)=C(C#N)C1CC(C)C (stereo unspecified),-29.3%,-27.2%,28.1%,-0.8%,/,/,/,/,/
COc1ccc(CNC(=O)c2ccc(C(C)(C)C)cc2)cc1,2.1%,-2.8%,4.8%,-5.7%,/,/,/,/,/
Cc1cccc(OCCn2ccnc2)c1C,1.5%,22.4µM*,19.5%,-1.4%,10.3%,0.8%,-0.8%,5.2%,6.8%
S=C(c1ccc(Br)cc1)N1CCN(Cc2ccccc2)CC1,?,14.1µM*,-16.6%,5.9%,?,-6.3%,?,?,?
COc1ccccc1C(=O)NCCC(=O)Nc1nc2ccccc2[nH]1,-2.7%,/,-5.5%,/,/,/,/,/,/
CCn1c(-c2csc(C(C)C)c2)n[nH]c1=S,-61.1%,8.6%,14.2%,-24.5%,/,/,/,/,/
SMILES,Tb PYK inh,Giardia FBPA inh-1,RE007 growth inh,LmPK inh,Giardia growth,Mammalian tox,Giardia FBPA inh-2,Rabbit aldolase,GAPDH coupling
COc1ccc(-n2ccn(CC(=O)NCc3ccc(C)cc3)c(=O)c2=O)cc1OC,-5.2%,/,/,/,/,/,/,/,/
COc1ccc(-c2ccc(SCc3ccccn3)nn2)cc1OC,10.8%,?,-9.2%,1.7%,/,/,/,/,/
CN1[C@@H]2CCC[C@@H]1CC(NC(=O)c1nn(C)c3ccccc13)C2 (stereo partly specified),3.9%,/,/,/,/,/,/,/,/
Cc1cc(C)c2oc(C(=O)Nc3c(C(=O)c4ccccc4)oc4ccccc34)cc(=O)c2c1,4.0%,/,/,/,/,/,/,/,/
Cc1cc2oc(C(=O)N(Cc3ccc(N(C)C)cc3)CC3CCCO3)c(C)c2cc1Cl (stereo unspecified),-12.4%,/,/,/,/,/,/,/,/
COc1ccccc1C(=O)OC(C)CN1CCN(C)CC1 (stereo unspecified),8.3%,31.6µM*,-5.5%,-3.1%,-5.4%[10.4 µM],3.0%,6.1%,2.4%,-11.9%
Cc1cc(C)nc(N/N=C/C2=C(O)CC(c3ccc(F)cc3)CC2=O)n1 (stereo unspecified),-4.5%,-20.8%,0.6%,4.7%,3.8%[38.3 µM],?,9.0%,7.4%,0.9%
CC(CN1CCCC1)OC(=O)c1ccc(Cl)cc1Cl (stereo unspecified),9.6%,15.8µM*,-20.6%,-0.5%,18.1%,-10.3%,0.3%,-1.0%,-18.8%
COC(=O)NC(/C(C(=O)OC)=C(\C)NCc1ccccc1)c1cccc(F)c1 (stereo unspecified),/,-4.9%[12.9 µM],/,/,/,/,/,/,/
O=C(Nc1nc(-c2ccccn2)cs1)c1ccc2c(c1)OCCO2,2.4%,17.7µM*,-19.4%,4.1%,-24.1%[10.4 µM],?,10.6%,-2.9%,-10.7%
COc1cccc(N2C(=O)CC(Sc3nc(C)cc(C)n3)C2=O)c1 (stereo unspecified),-5.4%,4.5%,-6.4%,-2.0%,/,/,/,/,/
Oc1ccc(C(=S)N2CCN(Cc3ccccc3)CC2)cc1,?,17.7µM*,-11.8%,-3.1%,54.5%,5.8%,-5.2%,-16.2%,6.3%

# Screening results as filed in PubChem BioAssay.
